# Reference: PubChem BioAssay (EPA / NIEHS)
# Inconclusive results are not listed. Active and inactive are the calls of the source. The calls were made as follows, unless noted: active = hit-call score of the fitted dose curve at least 0.9, where 1 is the maximum; inconclusive = response in the unintended direction; inactive = score below 0.9.
# Assays:
# [1] = read-out: alkyl and aryl transferase (GSTA2), GSTA2 (gene 2939); experiment: CLD_GSTA2_6hr: CellzDirect (CLD) Gene Expression Assay for alkyl and aryl transferase (GSTA2) at 6 hours (AID 2283666)
# How it was run: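 Primary human hepatocytes from two donor preparations were dosed daily with fresh compound at multiple concentrations, 0.2% DMSO vehicle. GSTA2 mRNA was measured at 6 hours by qNPA chemiluminescence; induction fitted relative to DMSO, with cytotoxicity flagged morphologically.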
# [2] = read-out: sulfotransferase (SULT2A), SULT2A1 (gene 6822); experiment: CLD_SULT2A_6hr: CellzDirect (CLD) Gene Expression Assay for sulfotransferase (SULT2A) at 6 hours (AID 2283669);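 also: hits raise transcript level above the DMSO vehicle baseline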
# How it was run: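 Primary human hepatocytes from two donor preparations were dosed daily with chemicals or 0.2% DMSO and harvested at 6 h. Transcript induction read by qNPA chemiluminescence, fitted for gain of signal relative to DMSO; morphology-based cytotoxicity annotated.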
# [3] = CLD_ACTIN_24hr: CellzDirect (CLD) Gene Expression Assay for Baseline Control (Actin) at 24 hours (AID 2283670)
# How it was run: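 Primary human hepatocytes dosed over multiple concentrations with 0.2% DMSO vehicle; actin mRNA measured at 24 h by qNPA chemiluminescence. Background control endpoint, fitted as gain of signal versus DMSO.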
# [4] = read-out: glucuronosyltransferase (UGT1A1), UGT1A1 (gene 54658); experiment: CLD_UGT1A1_6hr: CellzDirect (CLD) Gene Expression Assay for glucuronosyltransferase (UGT1A1) at 6 hours (AID 2283672)
# How it was run: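 Primary human hepatocytes from two donor preparations, dosed with fresh solutions in 0.2% DMSO, harvested at 6 h. UGT1A1 mRNA measured by qNPA chemiluminescence; induction fitted upward versus DMSO.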
# [5] = Tanguay_ZF_120hpf_TR_legacy: (Legacy) Oregon State University Tanguay Lab 120 Hour Post-fertilization zebrafish Assay for Touch Response (AID 2283667)
# How it was run: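 5D WT embryos; static exposure to 120 hpf, 28C, sealed/dark; DMSO 0.64% v/v final. TR scored present/absent; dead embryos excluded. Pos ctrl 5uM trimethyltin chloride.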
# [6] = read-out: organic anion transporter (SLCO1B1), SLCO1B1 (gene 10599); experiment: CLD_SLCO1B1_6hr: CellzDirect (CLD) Gene Expression Assay for organic anion transporter (SLCO1B1) at 6 hours (AID 2283668);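 also: active means mRNA induction above DMSO baseline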
# How it was run: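 Primary human hepatocytes dosed daily with test chemicals (multiple concentrations) in 0.2% DMSO vehicle; harvested at 6 h. SLCO1B1 mRNA quantified by qNPA chemiluminescence, fitted as gain-of-signal versus DMSO; cytotoxicity from phase-contrast morphology flagged alongside.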
# [7] = read-out: xenobiotic metabolism (CYP1A1), CYP1A1 (gene 1543); experiment: CLD_CYP1A1_24hr: CellzDirect (CLD) Gene Expression Assay for xenobiotic metabolism (CYP1A1) at 24 hours (AID 2283673);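 also: CYP1A1 mRNA level by quantitative nuclease protection with chemiluminescence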
# How it was run: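 Primary human hepatocytes dosed daily with fresh solutions in 0.2% DMSO vehicle. mRNA measured at 24 h by quantitative nuclease protection assay with chemiluminescence; gain-of-signal fit versus DMSO, with morphology-based cytotoxicity flags.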
# [8] = read-out: Cytochrome P450 (CYP24A1_1), CYP24A1 (gene 1591); experiment: LTEA_HepaRG_CYP24A1_1: Life Technologies and Expression Analysis (LTEA) Assay for Cytochrome P450 (CYP24A1_1) using HepaRG (AID 2283671; active = hit-call score of the fitted dose curve at least 0.9, where 1 is the maximum; inactive = score below 0.9); details: mRNA level, 48 h; actives raise or lower the signal
# How it was run: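 In this test, gene induction or suppression of CYP24A1 in human HepaRG liver cells is measured by qRT-PCR after 48 h chemical treatment (eight concentrations, maximum 100 uM). Values are fitted bidirectionally relative to DMSO.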
# [9] = read-out: ABC Transporter (ABCB11), ABCB11 (gene 8647); experiment: CLD_ABCB11_24hr: CellzDirect (CLD) Gene Expression Assay for ABC Transporter (ABCB11) at 24 hours (AID 2283674; active = hit-call score of the fitted dose curve at least 0.9, where 1 is the maximum; inactive = score below 0.9)
# Description: CLD_24hr is a cell-based, multiplexed-readout assay that uses hepatocyte, a human liver primary cell, with measurements taken at 24 hours after chemical dosing in a 96-well plate.CLD_ABCB11_24hr is one of 16 assay component(s) measured or calculated from the CLD_24hr assay. It is designed to make measurements of mRNA induction, a form of inducible reporter, as detected with chemiluminescence signals by Quantitative Nuclease Protection Assay (qNPA) technology.Data from the assay component CLD_ABCB11_24hr was analyzed at the endpoint, CLD_ABCB11_24hr, in the positive analysis fitting direction relative to DMSO as the negative control and baseline of activity. […] Furthermore, this assay endpoint can be referred to as a primary readout. […]
# Human hepatocyte cultures were treated daily for two consecutive days with fresh dosing solutions containing appropriate concentrations of the 320 ToxCast chemicals (chemical identities were blinded to CellzDirect and other ToxCast collaborators), vehicle control (0.2% DMSO), and positive control inducers as summarized in Table 1. […] Cultures for each treatment group (i.e., media, vehicle [0.2% DMSO], positive control inducers [multiple concentrations], and the ToxCast chemicals [multiple concentrations]) were observed and cell morphology was assessed relative to vehicle control cultures at each harvest time point (0, 6, 24, or 48 h). […]
# [10] = read-out: ABC Transporter (ABCB11), ABCB11 (gene 8647); experiment: CLD_ABCB11_6hr: CellzDirect (CLD) Gene Expression Assay for ABC Transporter (ABCB11) at 6 hours (AID 2283675);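 also: hits raise ABCB11 mRNA level so AC50 marks induction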
# How it was run: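 Human primary hepatocytes (two donor preparations) given fresh chemical daily at multiple concentrations, vehicle 0.2% DMSO. ABCB11 mRNA induction measured 6 h after dosing by qNPA chemiluminescence versus DMSO; cytotoxicity annotated from morphology.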
structure (smiles),measurement,setting,value
CN(C)c1nc(=O)n(C2CCCCC2)c(=O)n1C,outcome,[1],inactive
same,outcome,[2],inactive
same,outcome,[3],inactive
same,outcome,[4],inactive
C=CC(=O)NCNC(=O)C=C,outcome,[5],inactive
CCOP(=S)(OCC)SCSC(C)(C)C,outcome,[5],inactive
Cc1ccccc1CO[C@@H]1C[C@@]2(C(C)C)CC[C@]1(C)O2,outcome,[1],inactive
same,outcome,[5],inactive
same,outcome,[6],inactive
same,outcome,[2],inactive
same,outcome,[4],inactive
same,outcome,[7],inactive
O=S(=O)(O)C(F)(F)C(F)(F)C(F)(F)C(F)(F)C(F)(F)C(F)(F)F,AC50,[5],25.9 µM (active)
Cc1cccc([N+](=O)[O-])c1,outcome,[5],inactive
CC(C)(c1ccccc1)c1ccc(O)cc1,outcome,[5],inactive
O=C(NC(=O)c1cc(F)c(F)cc1Cl)Nc1cc(F)ccc1N1CCC(C(=O)O)CC1,outcome,[5],inactive
Oc1ccc(C(c2ccc(O)cc2)(C(F)(F)F)C(F)(F)F)cc1,AC50,[5],52.8 µM (active)
CCOC(=O)C(O)(c1ccc(Cl)cc1)c1ccc(Cl)cc1,outcome,[5],inactive
Cc1ccc(O)c(C)c1,outcome,[5],inactive
Cc1cc(O)ccc1Cl,outcome,[5],inactive
CCCCCCCCCc1ccc(O)cc1,outcome,[5],inactive
same,outcome,[8],inactive
O=C(O)C(F)(F)C(F)(F)C(F)(F)C(F)(F)C(F)(F)C(F)(F)C(F)(F)C(F)(F)F,outcome,[5],inactive
Cc1ccccc1O,outcome,[5],inactive
CCCCCCCCCC[N+](C)(C)CCCCCCCCCC,outcome,[5],inactive
CCC(C)(c1ccc(O)cc1)c1ccc(O)cc1,AC50,[5],42.4 µM (active)
CC1=C2C[C@H]3[C@@H](CC=C4C[C@@H](O)CC[C@@]43C)[C@@H]2CC[C@]12O[C@@H]1C[C@H](C)CN[C@H]1[C@H]2C,AC50,[5],22.5 µM (active)
same,outcome,[8],inactive
Clc1ccc(Cl)cc1,outcome,[5],inactive
same,outcome,[8],inactive
C[C@]12CCC(=O)C=C1CC[C@@H]1[C@@H]2CC[C@]2(C)C(=O)CC[C@@H]12,AC50,[5],26.8 µM (active)
c1ccc(-c2ccccc2)cc1,outcome,[5],inactive
CCOCCOC(C)=O,outcome,[5],inactive
Clc1ccc(C(Cl)(Cl)Cl)cc1,outcome,[5],inactive
CCSC(=O)N(CC)C1CCCCC1,outcome,[6],inactive
same,outcome,[3],inactive
same,outcome,[4],inactive
same,outcome,[9],inactive
same,outcome,[10],inactive
N#Cc1ccc(N(CC(N)=O)CC(F)(F)F)cc1C(F)(F)F,outcome,[5],inactive
ClC1=C(Cl)[C@]2(Cl)[C@@H]3[C@@H](Cl)[C@H]4O[C@H]4[C@@H]3C1(Cl)C2(Cl)Cl,outcome,[5],inactive
O=C(O)C(F)(F)C(F)(F)C(F)(F)C(F)(F)C(F)(F)C(F)(F)C(F)(F)C(F)(F)C(F)(F)F,outcome,[5],inactive
same,outcome,[8],inactive
CCC(=O)O[C@H]1CC[C@H]2[C@@H]3CCC4=CC(=O)CC[C@]4(C)[C@H]3CC[C@]12C,outcome,[5],inactive
CC(C)C(=O)OCC(C)(C)C(OC(=O)C(C)C)C(C)C (centres undefined),outcome,[5],inactive
Oc1c(Cl)c(Cl)c(Cl)c(Cl)c1Cl,outcome,[5],inactive
ClC(Cl)=C(c1ccc(Cl)cc1)c1ccc(Cl)cc1,outcome,[5],inactive
CC(C)(O)C(=O)Nc1ccc([N+](=O)[O-])c(C(F)(F)F)c1,outcome,[5],inactive
COc1ccc(O)c(C(C)(C)C)c1,outcome,[5],inactive
NS(=O)(=O)C(F)(F)C(F)(F)C(F)(F)C(F)(F)C(F)(F)C(F)(F)C(F)(F)C(F)(F)F,outcome,[5],inactive
CCCCCCCCOC(=O)c1ccccc1C(=O)OCCCCCCCC,outcome,[5],inactive
COS(=O)(=O)OC,outcome,[5],inactive
same,outcome,[8],inactive
O=C(O)C(F)(F)C(F)(F)C(F)(F)C(F)(F)C(F)(F)F,outcome,[5],inactive
